Experimental data from PubChem BioAssay (NCATS).
“And” between values parts separate entries of the source, which are not always exact repeats. Identical values can stand only once. Inconclusive results are not listed. More than one record can exist for a structure, and the calls need not agree. The source made the active and inactive calls. Unless noted, the call rests on the fitted dose curve.

Legend:
[1] = Cell Viability - LYMP2-016 (AID 984; active means well fitted curve in the direction sought with a large enough effect; an effect the other way counts as inactive or inconclusive; further: on the % scale 0 is the no-effect control and ±100 the full control effect; nearly all actives have a fitted effect of over 55% in size)
Summary of the method: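 Cells were seeded at 2500 per well and rested 5 hr before a 24 hr compound exposure at 37 C. Viability was then gauged as cellular ATP by luciferase luminescence, with AC50 values fitted to the Hill equation.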

[2] = Cell Viability - LYMP2-018 (AID 985; active means well fitted curve in the direction sought with a large enough effect; an effect the other way counts as inactive or inconclusive;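 further: plate controls were DMSO only for no effect and tetraoctylammonium bromide at 92 µM for full effect; nearly all actives have a fitted effect of over 50% in size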)
Summary of the method: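 In this qHTS viability assay, cells are treated for 24 hr and cellular ATP is quantified by luciferase-based luminescence, with tetraoctylammonium bromide as positive control.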

[3] = Cell Viability - LYMP2-020 (AID 986; active means well fitted curve in the direction sought with a large enough effect; an effect the other way counts as inactive or inconclusive;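 further: series mostly up to about 92 µM; cells exposed to compound for 24 h at 37 °C; plate controls were DMSO only for no effect and tetraoctylammonium bromide at 92 µM for full effect; nearly all actives have a fitted effect of over 55% in size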)
Summary of the method: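 Cells at 2500 per well receive a 24 hr compound exposure at 37 C. Viability is measured as ATP-dependent luciferase luminescence, with AC50 modeled from qHTS concentration-response curves.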

[4] = Cell Viability - LYMP2-022 (AID 987; active means well fitted curve in the direction sought with a large enough effect; an effect the other way counts as inactive or inconclusive;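 further: 0% = DMSO alone and full effect = tetraoctylammonium bromide at 92 µM; nearly all actives have a fitted effect of over 55% in size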)
Summary of the method: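 In this qHTS cytotoxicity screen, compound titrations were incubated 24 hr at 37 C with human lymphoblastoid cells in complete medium. Luciferase-based ATP luminescence provided the viability signal.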

[5] = Cell Viability - LYMP2-024 (AID 988; active means well fitted curve in the direction sought with a large enough effect; an effect the other way counts as inactive or inconclusive;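 further: plate controls were DMSO only for no effect and 92 µM tetraoctylammonium bromide for full effect; nearly all actives have a fitted effect of over 60% in size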)
Summary of the method: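 Cells at 2500 per well received compound for 24 hr after a 5 hr settling period. Viability was scored by CellTiter-Glo luminescence, with AC50 from Hill fits.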

[6] = Cell Viability - LYMP2-026 (AID 989; active means well fitted curve in the direction sought with a large enough effect; an effect the other way counts as inactive or inconclusive;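 further: cells exposed to compound for 24 h at 37 °C; on the % scale 0 is the no-effect control and ±100 the full control effect; nearly all actives have a fitted effect of over 50% in size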)
Summary of the method: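 Acute toxicity screen in complete culture medium, with 24 hr compound exposure at 37 C. Viability read as cellular ATP via luciferase reaction, with tetraoctylammonium bromide (6.4pM to 92 uM) as positive control.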

[7] = Cell Viability - LYMP1-002 - Assay at 24 hr (AID 993; active means well fitted curve in the direction sought with a large enough effect; an effect the other way counts as inactive or inconclusive; further: on the % scale 0 is the no-effect control and ±100 the full control effect)
Summary of the method: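 Viability was judged from intracellular ATP using a luciferase read-out, following a 24-hour compound incubation at 37 C of lymphoblastoid cells seeded at 2500 per well. Concentration-response data were fitted to the Hill equation for AC50.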

[8] = qHTS Assay for Identification of Small Molecule Inducers of Hypoxia Response (AID 2120; active means well fitted curve in the direction sought with a large enough effect in the signal ratio, with a control signal flat, not every such curve was filed as active; the % refers to the signal ratio; further: 0% is about no effect)
Summary of the method: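 HRE-bla ME-180, 2500 cells/well, 0.5% dialyzed FBS medium; cpd titration, 17 h 37 degrees C; CCF4 2.5 h RT; Ex 405, Em 460/530 ratio -> %Activity, AC50.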

[9] = target: Bile acid receptor (Homo sapiens) (UniProt Q96RI1); experiment: qHTS assay for small molecule antagonists of farnesoid X receptor signaling (AID 588526); further: on the % scale 0 is the no-effect control and ±100 the full control effect
Summary of the method: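 Antagonist mode: titrated compounds tested against chenodeoxycholic acid stimulation (normalized to 50 uM CDCA and DMSO) in GeneBLAzer HEK293T cells for 16 h. Beta-lactamase read by CCF4 fluorescence; IC50 from Hill fits.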

[10] = target: Glucocorticoid receptor (Homo sapiens) (UniProt P04150); experiment: qHTS assay for small molecule agonists of glucocorticoid receptor signaling (AID 588532; active means well fitted curve in the direction sought with a large enough effect in the signal ratio, with a control signal flat; the % refers to the signal ratio;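 further: 100% = dexamethasone at 0.1 µM and 0% = DMSO only wells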); conditions: HeLa MMTV-bla, beta-lactamase ratio, agonist, 18 h; stronger effect = higher value; percent of dexamethasone control, DMSO zero
Summary of the method: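 HeLa GRE-bla reporter cells; 18 h compound exposure at 37 C; 2 h CCF4 loading at room temperature; fluorescence at 460 and 530 nm; EC50 by Hill equation.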

[11] = target: Glucocorticoid receptor (Homo sapiens) (UniProt P04150); experiment: qHTS assay for small molecule antagonists of glucocorticoid receptor signaling (AID 588533; active means well fitted inhibition curve with a large enough effect in the signal ratio, with a control signal flat, not every such curve was filed as active; the % refers to the signal ratio; further: on the % scale 0 is the no-effect control and ±100 the full control effect)
Summary of the method: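 Antagonist-mode qHTS: compound titrations added to GRE-bla HeLa cells, then dexamethasone 2 nM final; 18 h, 37 C. CCF4 FRET fluorescence normalized to dexamethasone and DMSO; IC50 from Hill fit.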

[12] = qHTS assay for small molecule antagonists of peroxisome proliferator-activated receptor delta signaling (AID 588535; active means well fitted inhibition curve with a large enough effect in the signal ratio, with a control signal flat, not every such curve was filed as active; the % refers to the signal ratio;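 on max response: cells co-treated with a PPAR-delta agonist as stimulator during compound exposure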); conditions: HEK293T PPARd-UAS-bla, beta-lactamase FRET ratio, 18 h; 460 nm channel
Summary of the method: (§1)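 Beta-lactamase reporter read-out (405 nm excitation, 460/530 nm emission) after CCF4 loading for 2 hrs at RT. HEK293T PPAR-delta-UAS-bla cells, 2% charcoal/dextran FBS, compounds for 18 hrs at 37 C. Hill fit gave IC50 and efficacy.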

[13] = target: Peroxisome proliferator-activated receptor delta (Homo sapiens) (UniProt Q03181); experiment: as above
Summary of the method: as §1

[14] = target: Peroxisome proliferator-activated receptor gamma (Homo sapiens) (UniProt P37231); experiment: qHTS assay for small molecule agonists of peroxisome proliferator-activated receptor gamma signaling (AID 588536; active means well fitted curve in the direction sought with a large enough effect in the signal ratio, with a control signal flat, not every such curve was filed as active; the % refers to the signal ratio;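 further: 0% = DMSO basal wells and 100% = rosiglitazone at 2 µM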)
Summary of the method: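 Compound treatment: 16 h, 37 C, HEK293 GeneBLAzer cells. Detection: CCF4, 2 h RT. Values: Hill-fit EC50, efficacy as % of 2 uM rosiglitazone.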

[15] = target: Peroxisome proliferator-activated receptor gamma (Homo sapiens) (UniProt P37231); experiment: qHTS assay for small molecule antagonists of peroxisome proliferator-activated receptor gamma signaling (AID 588537; active means well fitted inhibition curve with a large enough effect in the signal ratio, with a control signal flat, not every such curve was filed as active; the % refers to the signal ratio;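 further: reporter cells co-stimulated with 50 nM rosiglitazone agonist during compound treatment; % of control where 0% means no effect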)
Summary of the method: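 Read-out: CCF4 fluorescence (ex 405, em 460/530 nm) after 2 h at RT. Cells were HEK293 carrying a UAS-bla reporter and treated 16 h at 37 C with compound plus rosiglitazone (50 nM final). Normalized to rosiglitazone and DMSO.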

[16] = target: Vitamin D3 receptor (Homo sapiens) (UniProt P11473); experiment: qHTS assay for small molecule antagonists of vitamin D receptor signaling (AID 588541);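 further: receptor activated by calcitriol during compound treatment; series mostly up to about 77 µM; on the % scale 0 is the no-effect control and ±100 the full control effect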
Summary of the method: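 VDR-UAS-bla HEK293T cells in 2% charcoal-stripped FBS were stimulated with 1-alpha,25-dihydroxyvitamin D3 (3 nM final) plus compound for 16 h at 37 C. The beta-lactamase CCF4 readout was normalized to 50 nM agonist and DMSO, and Hill fits gave IC50.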

[17] = target: Vitamin D3 receptor (Homo sapiens) (UniProt P11473); experiment: qHTS assay for small molecule agonists of vitamin D receptor signaling (AID 588543);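 further: 0% = DMSO basal and 100% = reference agonist control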
Summary of the method: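 Reporter cells (HEK293T, VDR-UAS-bla) were seeded in medium with 2% charcoal-stripped serum and incubated 5 h, then compounds in concentration series were added for 16 h at 37 °C. Stimulation was scaled between DMSO basal and 50 nM 1α,25-dihydroxyvitamin D3.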

[18] = qHTS assay for small molecule agonists of retinoid X receptor alpha signaling (AID 588544); conditions: HEK293T RXRa-UAS-bla, beta-lactamase reporter, 18 h; 530 nm emission;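 on activation: 0% = DMSO basal wells and 100% = reference agonist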
[19] = target: Retinoic acid receptor RXR-alpha (Homo sapiens) (UniProt P19793); experiment: as above
[20] = target: Thyroid hormone receptor beta (Homo sapiens) (UniProt P10828); experiment: qHTS assay for small molecule agonists of thyroid hormone receptor beta signaling (AID 588545);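 further: 0% = DMSO only and 100% = 10 nM T3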
Summary of the method: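 TR-UAS-bla GripTite HEK 293 cells (2500/well, medium with 2% charcoal/dextran FBS) were treated in agonist mode for 18 h at 37 C, titrated. Beta-lactamase was read by CCF4 ratio after 2 h; normalized to 10 nM T3 (100%) and DMSO, Hill-fitted for EC50 and efficacy.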

[21] = qHTS assay for small molecule antagonists of retinoid X receptor alpha signaling (AID 588546; active means well fitted inhibition curve with a large enough effect in the signal ratio, with a control signal flat, not every such curve was filed as active; the % refers to the signal ratio); conditions: HEK293T RXRa-UAS-bla, beta-lactamase ratio, antagonist mode; measured here: W530 green channel, cytotoxicity proxy
Summary of the method: (§2)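 Beta-lactamase reporter inhibition, read as CCF4 fluorescence ratio (ex 405, em 460/530 nm) after 2 h at RT. HEK293T UAS-bla cells, 2500/well, were stimulated with 9-cis-RA at 500 or 100 nM final alongside test compound for 18 h at 37 C.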

[22] = target: Retinoic acid receptor RXR-alpha (Homo sapiens) (UniProt P19793); experiment: as above; conditions: HEK293T RXRa-UAS-bla, beta-lactamase ratio, antagonist mode
Summary of the method: as §2

[23] = target: Thyroid hormone receptor beta (Homo sapiens) (UniProt P10828); experiment: qHTS assay for small molecule antagonists of thyroid hormone receptor beta signaling (AID 588547; active means well fitted inhibition curve with a large enough effect in the signal ratio, with a control signal flat, not every such curve was filed as active; the % refers to the signal ratio); conditions: TR-UAS-bla HEK293, beta-lactamase ratio, antagonist mode, 18 h
Summary of the method: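 TR-UAS-bla GripTite HEK293 cells in 2% charcoal/dextran FBS medium; compounds 0.59 nM to 92 uM with T3 at 0.4nM final, 18 h at 37 C. Beta-lactamase read by CCF4 fluorescence (460/530 nm); Hill fits gave IC50 and efficacy.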

[24] = target: Voltage-gated inwardly rectifying potassium channel KCNH2 (Homo sapiens) (UniProt Q12809); experiment: qHTS Assay for Small Molecule Inhibitors of the Human hERG Channel Activity (AID 588834; active means well fitted curve in the direction sought with a large enough effect; an effect the other way counts as inactive or inconclusive;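 further: top concentration of the series differs between compounds; on the % scale 0 is the no-effect control and ±100 the full control effect; lower thallium flux fluorescence means stronger hERG block; nearly all actives have a fitted effect of over 50% in size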)
Summary of the method: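 Step 1: BacMam hERG transduction of U2OS, 4 hrs RT. Step 2: overnight 37 °C, plate 2000 cells/well, 4 hr. Step 3: FluxOR load, compound 10 min, stimulate, read fluorescence.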

[25] = qHTS assay for small molecule agonists of the antioxidant response element (ARE) signaling pathway (AID 651741; active means well fitted activation curve with a large enough effect in the signal ratio; the % refers to the signal ratio; further: potency means the concentration at half of the fitted maximal effect; on activation: % of control where 0% means no effect)
Summary of the method: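 HepG2 ARE-bla reporter cells, 2,000/well; 5 h settle at 37 C/5% CO2; compound pin transfer (23 nL, DMSO); 16 h at 37 C; LiveBLAzer B/G FRET substrate, 2 h RT; fluorescence intensity read.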

Sequence of Thyroid hormone receptor beta (Homo sapiens) (P10828 whole entry, looked up): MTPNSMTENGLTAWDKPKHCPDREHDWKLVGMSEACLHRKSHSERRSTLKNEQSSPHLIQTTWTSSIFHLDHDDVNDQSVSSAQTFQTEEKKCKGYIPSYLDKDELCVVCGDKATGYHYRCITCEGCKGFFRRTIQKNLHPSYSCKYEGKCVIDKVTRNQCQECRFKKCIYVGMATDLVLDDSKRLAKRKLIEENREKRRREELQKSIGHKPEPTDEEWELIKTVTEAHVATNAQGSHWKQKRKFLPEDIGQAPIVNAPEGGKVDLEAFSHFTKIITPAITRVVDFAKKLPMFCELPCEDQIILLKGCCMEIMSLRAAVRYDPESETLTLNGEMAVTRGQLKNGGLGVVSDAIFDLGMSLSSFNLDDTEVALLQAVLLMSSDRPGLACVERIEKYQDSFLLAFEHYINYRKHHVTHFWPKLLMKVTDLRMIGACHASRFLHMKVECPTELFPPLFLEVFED
Sequence of Glucocorticoid receptor (Homo sapiens) (P04150 whole entry, looked up): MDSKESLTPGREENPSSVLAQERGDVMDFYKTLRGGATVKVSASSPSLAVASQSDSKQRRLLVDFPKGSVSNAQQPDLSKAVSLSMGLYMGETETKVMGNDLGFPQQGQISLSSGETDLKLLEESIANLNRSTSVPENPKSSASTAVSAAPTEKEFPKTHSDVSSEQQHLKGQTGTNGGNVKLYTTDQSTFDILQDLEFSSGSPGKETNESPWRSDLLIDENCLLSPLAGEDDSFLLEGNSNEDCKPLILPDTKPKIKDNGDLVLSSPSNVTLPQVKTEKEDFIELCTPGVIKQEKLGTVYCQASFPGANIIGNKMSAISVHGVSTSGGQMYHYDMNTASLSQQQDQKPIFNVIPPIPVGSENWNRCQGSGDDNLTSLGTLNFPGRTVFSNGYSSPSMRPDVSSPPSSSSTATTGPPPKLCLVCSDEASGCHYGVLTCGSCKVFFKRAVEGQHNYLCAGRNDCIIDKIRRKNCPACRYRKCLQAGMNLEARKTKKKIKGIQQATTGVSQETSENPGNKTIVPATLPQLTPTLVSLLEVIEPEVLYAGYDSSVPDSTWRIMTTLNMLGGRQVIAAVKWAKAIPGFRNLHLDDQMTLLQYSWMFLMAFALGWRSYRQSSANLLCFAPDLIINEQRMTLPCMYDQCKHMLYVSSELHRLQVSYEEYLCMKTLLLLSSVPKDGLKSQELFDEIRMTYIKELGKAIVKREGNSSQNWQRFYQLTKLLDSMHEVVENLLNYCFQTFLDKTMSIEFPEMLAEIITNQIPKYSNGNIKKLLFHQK
Sequence of Vitamin D3 receptor (Homo sapiens) (P11473 whole entry, looked up): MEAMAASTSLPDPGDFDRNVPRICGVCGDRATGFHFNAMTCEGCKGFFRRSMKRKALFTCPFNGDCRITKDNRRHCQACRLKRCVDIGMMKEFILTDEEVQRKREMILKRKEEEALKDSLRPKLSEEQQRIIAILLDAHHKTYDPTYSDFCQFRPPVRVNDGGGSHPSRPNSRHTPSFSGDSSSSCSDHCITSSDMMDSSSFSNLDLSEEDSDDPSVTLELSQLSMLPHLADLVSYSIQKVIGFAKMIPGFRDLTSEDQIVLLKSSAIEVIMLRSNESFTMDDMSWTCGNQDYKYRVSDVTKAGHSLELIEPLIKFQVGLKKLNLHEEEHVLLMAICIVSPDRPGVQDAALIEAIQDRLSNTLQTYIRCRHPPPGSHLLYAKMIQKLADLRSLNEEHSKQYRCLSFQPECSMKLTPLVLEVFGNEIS
Sequence of Peroxisome proliferator-activated receptor gamma (Homo sapiens) (P37231 whole entry, looked up): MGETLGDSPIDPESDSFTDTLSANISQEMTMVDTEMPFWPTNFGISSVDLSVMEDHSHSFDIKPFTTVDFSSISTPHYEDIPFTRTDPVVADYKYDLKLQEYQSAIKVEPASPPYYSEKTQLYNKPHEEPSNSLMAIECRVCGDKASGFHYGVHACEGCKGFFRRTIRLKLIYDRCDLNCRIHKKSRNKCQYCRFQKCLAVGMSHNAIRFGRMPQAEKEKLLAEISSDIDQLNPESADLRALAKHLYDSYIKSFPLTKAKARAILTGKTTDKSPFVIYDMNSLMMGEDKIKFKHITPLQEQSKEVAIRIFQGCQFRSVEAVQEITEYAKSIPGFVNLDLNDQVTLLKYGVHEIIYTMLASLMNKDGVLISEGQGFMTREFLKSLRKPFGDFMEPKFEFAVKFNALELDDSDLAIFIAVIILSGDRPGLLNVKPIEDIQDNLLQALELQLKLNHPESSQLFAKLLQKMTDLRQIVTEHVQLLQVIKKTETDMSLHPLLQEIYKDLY
Sequence of Retinoic acid receptor RXR-alpha (Homo sapiens) (P19793 whole entry, looked up): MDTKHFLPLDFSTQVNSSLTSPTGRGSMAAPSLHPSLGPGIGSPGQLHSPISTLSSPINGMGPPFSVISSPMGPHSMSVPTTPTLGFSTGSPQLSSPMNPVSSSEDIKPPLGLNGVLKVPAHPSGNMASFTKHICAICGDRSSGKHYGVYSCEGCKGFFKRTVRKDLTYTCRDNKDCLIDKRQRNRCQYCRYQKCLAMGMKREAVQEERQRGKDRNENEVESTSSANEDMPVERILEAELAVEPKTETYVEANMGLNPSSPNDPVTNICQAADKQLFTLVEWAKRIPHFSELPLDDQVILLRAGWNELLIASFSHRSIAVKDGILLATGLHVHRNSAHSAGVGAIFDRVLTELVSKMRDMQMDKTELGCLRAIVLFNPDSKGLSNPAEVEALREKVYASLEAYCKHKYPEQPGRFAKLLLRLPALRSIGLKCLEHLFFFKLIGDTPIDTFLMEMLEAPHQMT
Sequence of Bile acid receptor (Homo sapiens) (Q96RI1 whole entry, looked up): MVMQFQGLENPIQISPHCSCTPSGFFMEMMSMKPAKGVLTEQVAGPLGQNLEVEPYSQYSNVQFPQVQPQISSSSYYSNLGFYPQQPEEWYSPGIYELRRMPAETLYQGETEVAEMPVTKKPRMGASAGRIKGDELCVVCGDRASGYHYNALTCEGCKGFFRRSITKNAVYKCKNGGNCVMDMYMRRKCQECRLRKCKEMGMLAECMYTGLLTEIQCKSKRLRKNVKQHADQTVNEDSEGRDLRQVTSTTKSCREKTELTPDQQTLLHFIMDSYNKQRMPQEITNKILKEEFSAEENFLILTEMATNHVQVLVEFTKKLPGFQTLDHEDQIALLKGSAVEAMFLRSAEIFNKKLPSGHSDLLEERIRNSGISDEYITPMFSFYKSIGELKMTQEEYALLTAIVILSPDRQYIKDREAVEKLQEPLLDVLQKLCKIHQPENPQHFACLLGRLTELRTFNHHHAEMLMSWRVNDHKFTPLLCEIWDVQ
Sequence of Peroxisome proliferator-activated receptor delta (Homo sapiens) (Q03181 whole entry, looked up): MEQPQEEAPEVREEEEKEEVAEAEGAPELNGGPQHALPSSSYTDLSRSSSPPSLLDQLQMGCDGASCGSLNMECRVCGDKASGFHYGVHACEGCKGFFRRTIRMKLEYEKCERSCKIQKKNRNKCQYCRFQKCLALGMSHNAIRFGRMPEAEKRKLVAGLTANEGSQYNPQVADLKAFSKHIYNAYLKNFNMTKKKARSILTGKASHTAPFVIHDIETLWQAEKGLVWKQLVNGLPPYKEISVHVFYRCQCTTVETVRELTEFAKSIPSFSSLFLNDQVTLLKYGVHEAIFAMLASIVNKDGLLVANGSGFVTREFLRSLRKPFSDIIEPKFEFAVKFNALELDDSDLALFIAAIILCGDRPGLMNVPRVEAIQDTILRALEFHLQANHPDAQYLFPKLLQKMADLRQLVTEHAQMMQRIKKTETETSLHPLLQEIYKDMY
Sequence of Voltage-gated inwardly rectifying potassium channel KCNH2 (Homo sapiens) (Q12809 whole entry, looked up): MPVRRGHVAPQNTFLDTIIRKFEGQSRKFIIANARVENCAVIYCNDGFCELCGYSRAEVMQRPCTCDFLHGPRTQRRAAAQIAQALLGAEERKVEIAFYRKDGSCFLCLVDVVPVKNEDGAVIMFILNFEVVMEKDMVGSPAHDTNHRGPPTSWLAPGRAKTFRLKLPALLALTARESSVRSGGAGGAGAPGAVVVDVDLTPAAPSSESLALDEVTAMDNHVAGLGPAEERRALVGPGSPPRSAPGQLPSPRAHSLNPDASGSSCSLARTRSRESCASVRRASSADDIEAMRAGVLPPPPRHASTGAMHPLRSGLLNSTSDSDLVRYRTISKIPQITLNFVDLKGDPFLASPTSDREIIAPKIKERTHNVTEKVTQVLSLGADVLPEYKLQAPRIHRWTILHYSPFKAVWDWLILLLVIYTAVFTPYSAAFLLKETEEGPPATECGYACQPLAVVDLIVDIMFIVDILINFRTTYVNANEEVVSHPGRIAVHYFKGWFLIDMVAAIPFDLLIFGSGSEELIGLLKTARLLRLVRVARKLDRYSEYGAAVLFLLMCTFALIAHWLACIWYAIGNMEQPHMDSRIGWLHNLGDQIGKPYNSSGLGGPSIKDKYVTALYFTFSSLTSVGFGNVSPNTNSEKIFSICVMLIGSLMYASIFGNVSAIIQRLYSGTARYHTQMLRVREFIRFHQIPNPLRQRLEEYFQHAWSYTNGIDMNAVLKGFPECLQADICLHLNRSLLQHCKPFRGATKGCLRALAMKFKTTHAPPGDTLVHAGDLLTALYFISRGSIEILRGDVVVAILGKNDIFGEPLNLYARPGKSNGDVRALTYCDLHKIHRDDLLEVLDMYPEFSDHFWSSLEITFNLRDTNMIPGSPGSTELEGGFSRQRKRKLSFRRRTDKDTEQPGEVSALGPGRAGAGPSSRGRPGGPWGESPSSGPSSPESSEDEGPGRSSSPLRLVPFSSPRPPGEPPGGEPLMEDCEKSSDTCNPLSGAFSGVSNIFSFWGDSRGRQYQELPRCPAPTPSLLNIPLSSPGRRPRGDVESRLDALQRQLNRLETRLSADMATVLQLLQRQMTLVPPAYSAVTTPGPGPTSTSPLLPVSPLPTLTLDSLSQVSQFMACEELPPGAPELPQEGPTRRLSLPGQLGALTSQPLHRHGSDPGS

C=CCc1ccc(OC)c(OC)c1
-12.6% and 4.43%: max response [18]
inactive: Potency [1] | Potency [2] | Potency [3] | Potency [4] | Potency [5] | Potency [6] | Potency [7] | outcome [8] | outcome [9] | activation [10] -12.3% | Potency [11] | Potency [13] | outcome [14] | outcome [15] | outcome [16] | outcome [17] | outcome [19] | outcome [20] | max response [22] 9.84% and -24.7% | activity change % (negative = inhibition) [23] 11.4% | Potency [24]
10.2% and -6.71%: max response [12]
-6.05% and 0.363%: max response [21]
33.5 µM (active) and inactive: Potency [25]
